# Values joined by “and” are separate entries in the source; they are usually repeats but may differ in a detail not shown here. Identical values can stand only once. Like-named read-outs stand apart in the source and are kept apart here.
# Legend:
# Conditions in all cases: n = 1
# [1] = system: CHEK2
# [2] = system: CIT
# [3] = system: CLK1
# [4] = system: CLK2
# [5] = system: CLK3
# [6] = system: CLK4
# [7] = system: CSF1R-autoinhibited
# [8] = system: CSF1R
# [9] = system: CSK
# [10] = system: CSNK1A1L
# [11] = system: CSNK1A1
# [12] = system: CSNK1D
# [13] = system: CSNK1E
# [14] = system: CSNK1G1
# [15] = system: CSNK1G2
# [16] = system: CSNK1G3
# [17] = system: CSNK2A1
# [18] = system: CSNK2A2
# [19] = system: T1, CTK
# T1 construct: gene MATK
# [20] = system: DAPK1
# [21] = concentration: 1 μM, replicates: in singlicate
# [22] = concentration: 1 μM,replicates: in singlicate, 1 µM
# 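Also: KINOMEscan kinase panel screen.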
compound,measurement,setting,value
O=c1cc(N2CCOCC2)nc2n(Cc3cccc(Cl)c3Cl)ccn12 [GSK2286295],%Inh,[1]; [21],0%
same,%Inh,[2]; [21],5%
same,%Inh,[3]; [21],64%
same,%Inh,[4]; [21],14%
same,%Inh,[5]; [21],13%
same,%Inh,[6]; [21],51%
same,%Inh,[7]; [21],0%
same,%Inh,[8]; [21],25%
same,%Inh,[9]; [21],0%
same,%Inh,[10]; [21],6%
same,%Inh,[11]; [21],27%
same,%Inh,[12]; [21],26%
same,%Inh,[13]; [21],41%
same,%Inh,[14]; [21],10%
same,%Inh,[15]; [21],0%
same,%Inh,[16]; [21],41%
same,%Inh,[17]; [21],2%
same,%Inh,[18]; [21],5%
same,%Inh,[19]; [21],0%
same,%Inh,[20]; [21],8%
COc1cc2ncn(-c3cc(OCC4CCCO4)c(C(N)=O)s3)c2cc1OC (stereo not shown) [GSK204607],%Inh,[1]; [21],20%
same,%Inh,[2]; [21],12%
same,%Inh,[3]; [21],22%
same,%Inh,[4]; [21],0%
same,%Inh,[5]; [21],10%
same,%Inh,[6]; [21],18%
same,%Inh,[7]; [21],3%
same,%Inh,[8]; [21],5%
same,%Inh,[9]; [21],0%
same,%Inh,[10]; [21],0%
same,%Inh,[11]; [21],0%
same,%Inh,[12]; [21],8%
same,%Inh,[13]; [21],17%
same,%Inh,[14]; [21],1%
same,%Inh,[15]; [21],0%
same,%Inh,[16]; [21],26%
same,%Inh,[17]; [21],8%
same,%Inh,[18]; [21],9%
same,%Inh,[19]; [21],0%
same,%Inh,[20]; [21],29%
CSc1nn2c(=O)cc(N3CCOCC3)nc2n1Cc1cccc(C(F)(F)F)c1C [GSK2363608],%Inh,[1]; [21],0%
same,%Inh,[2]; [22],23% and 2%
same,%Inh,[3]; [22],43% and 31%
same,%Inh,[4]; [21],0%
same,%Inh,[5]; [22],0% and 6%
same,%Inh,[6]; [22],17% and 0%
same,%Inh,[7]; [21],0%
same,%Inh,[8]; [22],23% and 9%
same,%Inh,[9]; [22],11% and 0%
same,%Inh,[10]; [22],8% and 7%
same,%Inh,[11]; [21],0%
same,%Inh,[12]; [22],27% and 8%
same,%Inh,[13]; [22],25% and 19%
same,%Inh,[14]; [22],100% and 4%
same,%Inh,[15]; [21],0%
same,%Inh,[16]; [22],41% and 20%
same,%Inh,[17]; [22],7% and 0%
same,%Inh,[18]; [22],7% and 0%
same,%Inh,[19]; [21],0%
same,%Inh,[20]; [22],3% and 0%
CC(C)(C)c1ccc(C(=O)Nc2cn3cc(-c4cccnc4)ccc3n2)cc1,%Inh,[1]; [21],6%
same,%Inh,[2]; [21],28%
same,%Inh,[3]; [21],84%
same,%Inh,[4]; [21],41%
same,%Inh,[5]; [21],32%
same,%Inh,[6]; [21],74%
same,%Inh,[7]; [21],10%
same,%Inh,[8]; [21],30%
same,%Inh,[9]; [21],13%
same,%Inh,[10]; [21],15%
same,%Inh,[11]; [21],41%
same,%Inh,[12]; [21],78%
same,%Inh,[13]; [21],92.4%
same,%Inh,[14]; [21],10%
same,%Inh,[15]; [21],24%
same,%Inh,[16]; [21],21%
same,%Inh,[17]; [21],22%
same,%Inh,[18]; [21],17%
same,%Inh,[19]; [21],12%
same,%Inh,[20]; [21],40%
Cc1ccc(NC(=O)Nc2cc(C(C)(C)C)nn2-c2ccccc2)cc1 [GSK1014915],%Inh,[1]; [21],0%
same,%Inh,[2]; [21],29%
same,%Inh,[3]; [21],33%
same,%Inh,[4]; [21],0%
same,%Inh,[5]; [21],14%
same,%Inh,[6]; [21],15%
same,%Inh,[7]; [21],0%
same,%Inh,[8]; [21],30%
same,%Inh,[9]; [21],0%
same,%Inh,[10]; [21],9%
same,%Inh,[11]; [21],0%
same,%Inh,[12]; [21],13%
same,%Inh,[13]; [21],0%
same,%Inh,[14]; [21],0%
same,%Inh,[15]; [21],0%
same,%Inh,[16]; [21],25%
same,%Inh,[17]; [21],13%
same,%Inh,[18]; [21],0%
same,%Inh,[19]; [21],18%
same,%Inh,[20]; [21],6%
O=C(Nc1n[nH]c2cc(-c3cccc(F)c3F)ccc12)C1CC1 [SB-733894],%Inh,[1]; [21],0%
same,%Inh,[2]; [21],6%
same,%Inh,[3]; [21],0%
same,%Inh,[4]; [21],13%
same,%Inh,[5]; [21],0%
same,%Inh,[6]; [21],0%
same,%Inh,[7]; [21],0%
same,%Inh,[8]; [21],7%
same,%Inh,[9]; [21],0%
same,%Inh,[10]; [21],0%
same,%Inh,[11]; [21],16%
same,%Inh,[12]; [21],17%
same,%Inh,[13]; [21],0%
same,%Inh,[14]; [21],0%
same,%Inh,[15]; [21],4%
same,%Inh,[16]; [21],0%
same,%Inh,[17]; [21],0%
same,%Inh,[18]; [21],29%
same,%Inh,[19]; [21],56%
same,%Inh,[20]; [21],20%
Cc1cccc(-c2nc(Nc3cccc(C(N)=O)c3)c3ccccc3n2)n1 [GW876019],%Inh,[1]; [21],0%
same,%Inh,[2]; [21],45%
same,%Inh,[3]; [21],18%
same,%Inh,[4]; [21],6%
same,%Inh,[5]; [21],14%
same,%Inh,[6]; [21],0%
same,%Inh,[7]; [21],0%
same,%Inh,[8]; [21],0%
same,%Inh,[9]; [21],0%
same,%Inh,[10]; [21],3%
same,%Inh,[11]; [21],37%
same,%Inh,[12]; [21],8%
same,%Inh,[13]; [21],15%
same,%Inh,[14]; [21],0%
same,%Inh,[15]; [21],0%
same,%Inh,[16]; [21],18%
same,%Inh,[17]; [21],30%
same,%Inh,[18]; [21],19%
same,%Inh,[19]; [21],13%
same,%Inh,[20]; [21],15%
Fc1cc(Cl)ccc1Nc1ccnc2cc(I)ccc12 [GW551191],%Inh,[1]; [21],0%
same,%Inh,[2]; [21],37%
same,%Inh,[3]; [21],27%
same,%Inh,[4]; [21],0%
same,%Inh,[5]; [21],5%
same,%Inh,[6]; [21],5%
same,%Inh,[7]; [21],0%
same,%Inh,[8]; [21],0%
same,%Inh,[9]; [21],0%
same,%Inh,[10]; [21],0%
same,%Inh,[11]; [21],0%
same,%Inh,[12]; [21],5%
same,%Inh,[13]; [21],35%
same,%Inh,[14]; [21],4%
same,%Inh,[15]; [21],0%
same,%Inh,[16]; [21],20%
same,%Inh,[17]; [21],0%
same,%Inh,[18]; [21],0%
same,%Inh,[19]; [21],0%
same,%Inh,[20]; [21],19%
CCn1c(-c2ccccn2)nc2cnccc21 [SB-736398],%Inh,[1]; [21],0%
same,%Inh,[2]; [21],20%
same,%Inh,[3]; [21],3%
same,%Inh,[4]; [21],0%
same,%Inh,[5]; [21],0%
same,%Inh,[6]; [21],4%
same,%Inh,[7]; [21],4%
same,%Inh,[8]; [21],42%
same,%Inh,[9]; [21],0%
same,%Inh,[10]; [21],0%
same,%Inh,[11]; [21],0%
same,%Inh,[12]; [21],0%
same,%Inh,[13]; [21],4%
same,%Inh,[14]; [21],0%
same,%Inh,[15]; [21],0%
same,%Inh,[16]; [21],0%
same,%Inh,[17]; [21],0%
same,%Inh,[18]; [21],0%
same,%Inh,[19]; [21],0%
same,%Inh,[20]; [21],0%
Cc1ccc(NC(=O)Nc2cccc(C(F)(F)F)c2)cc1 [GSK955403],%Inh,[1]; 1 µM,0%
same,%Inh,[2]; 1 µM,29%
same,%Inh,[3]; 1 µM,3%
same,%Inh,[4]; 1 µM,36%
same,%Inh,[5]; 1 µM,0%
same,%Inh,[6]; 1 µM,0%
same,%Inh,[7]; 1 µM,0%
same,%Inh,[8]; 1 µM,0%
same,%Inh,[9]; 1 µM,28%
same,%Inh,[10]; 1 µM,0%
same,%Inh,[11]; 1 µM,0%
same,%Inh,[12]; 1 µM,0%
same,%Inh,[13]; 1 µM,0%
same,%Inh,[14]; 1 µM,0%
same,%Inh,[15]; 1 µM,1%
same,%Inh,[16]; 1 µM,0%
same,%Inh,[17]; 1 µM,1%
same,%Inh,[18]; 1 µM,0%
same,%Inh,[19]; 1 µM,0%
same,%Inh,[20]; 1 µM,18%
Nc1nc(-c2nccs2)c(-c2ccnc3ccccc23)s1 [GW693542],%Inh,[1]; [21],0%
same,%Inh,[2]; [21],44%
same,%Inh,[3]; [21],22%
same,%Inh,[4]; [21],0%
same,%Inh,[5]; [21],0%
same,%Inh,[6]; [21],16%
same,%Inh,[7]; [21],0%
same,%Inh,[8]; [21],0%
same,%Inh,[9]; [21],9%
same,%Inh,[10]; [21],23%
same,%Inh,[11]; [21],40%
same,%Inh,[12]; [21],58%
same,%Inh,[13]; [21],41%
same,%Inh,[14]; [21],9%
same,%Inh,[15]; [21],0%
same,%Inh,[16]; [21],24%
same,%Inh,[17]; [21],0%
same,%Inh,[18]; [21],2%
same,%Inh,[19]; [21],0%
same,%Inh,[20]; [21],0%
